In PubChem BioAssay (EPA / NIEHS) one finds outcome and AC50 data, which are given here for 3 compounds.

Active and inactive are the calls of the source. The calls were made as follows: active = hit-call score of the fitted dose curve at least 0.9, where 1 is the maximum; inactive = score below 0.9.

Common to all, as to conditions: mRNA level, 48 h; actives raise or lower the signal
Read-out in test [1]: Paternally Expressed 10 (PEG10), PEG10 (gene 23089)
The test can be described thus: LTEA_HepaRG_PEG10: Life Technologies and Expression Analysis (LTEA) Assay for Paternally Expressed 10 (PEG10) using HepaRG (AID 2283520).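 As to AC50: differentiated HepaRG human liver cells in serum-free induction medium with 0.5% DMSO; PEG10 transcript by qRT-PCR normalised to ACTB GAPDH and POLR2A.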 In short, it runs like this:
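Human HepaRG cultures are dosed for 48 h across an eight-point half-log series starting at 100 uM, with 0.5% DMSO as vehicle and baseline. Gain or loss of PEG10 transcript is measured by qRT-PCR and fitted in both directions.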

Read-out in test [2]: Nuclear factor NF-kappa-B p105 subunit (Homo sapiens) (UniProt P19838)
Kind of test: LTEA_HepaRG_NFKB1: Life Technologies and Expression Analysis (LTEA) Assay for Nuclear Factor Kappa B Subunit 1 (NFKB1) using HepaRG (AID 2283521).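 As to outcome: differentiated human HepaRG liver cells in serum-free induction medium; TaqMan qRT-PCR transcript normalised to ACTB GAPDH and POLR2A housekeeping genes.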 In short, it runs like this:
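HepaRG, 48 h exposure; 8-pt half-log series from 100 uM in 0.5% DMSO; duplicates. Readout: NFKB1 mRNA by qRT-PCR (Fluidigm arrays), housekeeping-normalized. Gain/loss fit vs DMSO baseline.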

Read-out in test [3]: Protein phosphatase 2A (PPP2R4), PTPA (gene 5524)
Kind of test: LTEA_HepaRG_PPP2R4: Life Technologies and Expression Analysis (LTEA) Assay for Protein phosphatase 2A (PPP2R4) using HepaRG (AID 2283522). The method, boiled down:
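Cells were plated, cultured 48 h, switched to serum-free induction medium, then dosed for 48 h (8 points, max 100 uM, 0.5% DMSO). RNA was isolated and PPP2R4 expression measured by TaqMan qRT-PCR.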

Read-out in test [4]: Phosphatase and tensin (PTEN), PTEN (gene 5728)
The test can be described thus: LTEA_HepaRG_PTEN: Life Technologies and Expression Analysis (LTEA) Assay for Phosphatase and tensin (PTEN) using HepaRG (AID 2283523). The method, boiled down:
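HepaRG, 48 h exposure, 8-pt half-log series from 100 uM top, 0.5% DMSO vehicle, duplicates. Readout: Fluidigm qRT-PCR of PTEN transcript; housekeeping normalization (ACTB, GAPDH, POLR2A). Gain or loss fitted relative to DMSO baseline.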

Read-out in test [5]: solute carrier (SLC22A1), SLC22A1 (gene 6580)
Kind of test: LTEA_HepaRG_SLC22A1: Life Technologies and Expression Analysis (LTEA) Assay for solute carrier (SLC22A1) using HepaRG (AID 2283524).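 As to AC50: differentiated human HepaRG liver cells in serum-free induction medium.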 The method, boiled down: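 qRT-PCR readout (TaqMan, Fluidigm arrays) of SLC22A1 transcript, normalized to three housekeeping genes; bidirectional curve fit relative to 0.5% DMSO vehicle. Differentiated human HepaRG cells, 48 h chemical exposure, top concentration 100 uM, half-log steps, eight points.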

Read-out in test [6]: Pyruvate Dehydrogenase Kinase 4 (PDK4), PDK4 (gene 5166)
The test can be described thus: LTEA_HepaRG_PDK4: Life Technologies and Expression Analysis (LTEA) Assay for Pyruvate Dehydrogenase Kinase 4 (PDK4) using HepaRG (AID 2283525). In short, it runs like this:
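HepaRG (human liver line), 48 h chemical exposure, 8-pt half-log CRC top 100 uM, 0.5% DMSO vehicle, duplicates. Readout: TaqMan qRT-PCR of PDK4 mRNA, housekeeping-normalized; gain/loss fit relative to DMSO baseline.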

Read-out in test [7]: Nuclear factor erythroid 2-related factor 2 (Homo sapiens) (UniProt Q16236)
The test can be described thus: LTEA_HepaRG_NFE2L2: Life Technologies and Expression Analysis (LTEA) Assay for Nuclear factor erythroid 2-related factor 2 (NFE2L2) Transcription Factor using HepaRG (AID 2283527).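 Also: TaqMan qRT-PCR transcript level normalised to ACTB GAPDH and POLR2A housekeeping genes.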 In short, it runs like this:
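HepaRG, 48 h dosing, 8-pt half-log series from 100 uM in 0.5% DMSO, duplicates. Read-out: NFE2L2 mRNA by qRT-PCR (ACTB/GAPDH/POLR2A normalization). Bidirectional curve fit vs DMSO baseline.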

Read-out in test [8]: succinate dehydrogenase complex iron sulfur subunit B (SDHB), SDHB (gene 6390)
Kind of test: LTEA_HepaRG_SDHB: Life Technologies and Expression Analysis (LTEA) Assay for succinate dehydrogenase complex iron sulfur subunit B (SDHB) using HepaRG (AID 2283528). The method, boiled down: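 Readout is SDHB transcript level by qRT-PCR, normalised to three housekeeping genes and fitted bidirectionally against 0.5% DMSO vehicle. Human HepaRG cells were treated for 48 h at up to 100 uM.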

Read-out in test [9]: solute carrier (SLCO1B1), SLCO1B1 (gene 10599)
The test can be described thus: LTEA_HepaRG_SLCO1B1: Life Technologies and Expression Analysis (LTEA) Assay for solute carrier (SLCO1B1) using HepaRG (AID 2283530). In short, it runs like this: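 HepaRG, serum-free induction medium, 48 h dosing, 8-pt half-log from 100 uM, 0.5% DMSO vehicle, duplicates. Readout: SLCO1B1 mRNA, qRT-PCR, ACTB/GAPDH/POLR2A normalization; up or down fit vs DMSO.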

Read-out in test [10]: sulfotransferase 2A1 (SULT2A1), SULT2A1 (gene 6822)
Kind of test: LTEA_HepaRG_SULT2A1: Life Technologies and Expression Analysis (LTEA) Assay for sulfotransferase 2A1 (SULT2A1) using HepaRG (AID 2283531). In short, it runs like this: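 Transcript levels of SULT2A1, quantified by qRT-PCR and normalized to three housekeeping genes, serve as the readout. Human HepaRG cultures receive test chemicals for 48 h at up to 100 uM in half-log steps, with 0.5% DMSO vehicle.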

Read-out in test [11]: Transforming Growth Factor (TGFA), TGFA (gene 7039)
The test can be described thus: LTEA_HepaRG_TGFA: Life Technologies and Expression Analysis (LTEA) Assay for Transforming Growth Factor (TGFA) using HepaRG (AID 2283532). The method, boiled down: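 qRT-PCR read-out of TGFA transcript, normalized to three housekeeping genes, fitted bidirectionally against 0.5% DMSO baseline. Human HepaRG cultures received chemicals for 48 h at eight half-log concentrations, top 100 uM.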

Read-out in test [12]: Transforming Growth Factor (TGFB1), TGFB1 (gene 7040)
Kind of test: LTEA_HepaRG_TGFB1: Life Technologies and Expression Analysis (LTEA) Assay for Transforming Growth Factor (TGFB1) Transporter using HepaRG (AID 2283533). In short, it runs like this: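 HepaRG, 48 h post-plating, switched to serum-free induction medium; chemicals 100 uM top, half-log, 8 pts, 0.5% DMSO, dup; 48 h exposure; RNA → Fluidigm TaqMan qRT-PCR; norm ACTB/GAPDH/POLR2A; bidirectional fit vs DMSO.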

Read-out in a further test: TIMP1, TIMP1 (gene 7076)
The test can be described thus: LTEA_HepaRG_TIMP1: Life Technologies and Expression Analysis (LTEA) Assay for TIMP1 using HepaRG (AID 2283534). The method, boiled down:
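Readout is TIMP1 mRNA level measured by qRT-PCR and normalized to three housekeeping genes. Human HepaRG cells were treated for 48 h in duplicate at eight concentrations up to 100 uM (0.5% DMSO); gain or loss fitted against DMSO.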

Read-out in test [13]: Tumor necrosis factor receptor 1 (TNFRSF1A), TNFRSF1A (gene 7132)
The test can be described thus: LTEA_HepaRG_TNFRSF1A: Life Technologies and Expression Analysis (LTEA) Assay for Tumor necrosis factor receptor 1 (TNFRSF1A) using HepaRG (AID 2283535). The method, boiled down:
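Read-out is TNFRSF1A transcript level by TaqMan qRT-PCR, normalized to three housekeeping genes, scored as gain or loss of signal versus 0.5% DMSO. Human HepaRG cells received test chemicals for 48 h at up to 100 uM (half-log series).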

Read-out in test [14]: Thyroid Hormone Responsive (THRSP), THRSP (gene 7069)
Kind of test: LTEA_HepaRG_THRSP: Life Technologies and Expression Analysis (LTEA) Assay for Thyroid Hormone Responsive (THRSP) using HepaRG (AID 2283536). The method, boiled down: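 qRT-PCR read-out (Fluidigm TaqMan), housekeeping-normalized (ACTB/GAPDH/POLR2A). HepaRG, 48 h chemical exposure, 8-pt half-log series from 100 uM in 0.5% DMSO, duplicates. Bidirectional curve fit vs 0.5% DMSO baseline.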

Read-out in test [15]: Cellular tumor antigen p53 (Homo sapiens) (UniProt P04637)
The test can be described thus: LTEA_HepaRG_TP53: Life Technologies and Expression Analysis (LTEA) Assay for Tumor Protein P53 (TP53) using HepaRG (AID 2283537). The method, boiled down:
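Read-out is TP53 transcript level by microfluidic qRT-PCR, normalised to three housekeeping genes and fitted bidirectionally against DMSO. Human HepaRG cells received compounds for 48 h, highest concentration 100 uM.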

Read-out in test [16]: UDP glucuronosyltransferase (UGT1A1), UGT1A1 (gene 54658)
The test can be described thus: LTEA_HepaRG_UGT1A1: Life Technologies and Expression Analysis (LTEA) Assay for UDP glucuronosyltransferase (UGT1A1) using HepaRG (AID 2283538). In short, it runs like this: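 Cells are plated, cultured 48 h, switched to serum-free induction medium, then dosed 48 h at eight concentrations (max 100 uM, 0.5% DMSO). RNA is isolated and UGT1A1 expression measured by qRT-PCR; changes versus DMSO are fitted in both directions.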

Read-out in test [17]: UDP glucuronosyltransferase (UGT1A6), UGT1A6 (gene 54578)
Kind of test: LTEA_HepaRG_UGT1A6: Life Technologies and Expression Analysis (LTEA) Assay for UDP glucuronosyltransferase (UGT1A6) using HepaRG (AID 2283539). In short, it runs like this:
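HepaRG, 48 h post-plating switch to serum-free induction medium; chemical 48 h, 100 uM top, half-log x8, duplicate, 0.5% DMSO. Phenobarbital 1mM induction control. UGT1A6 mRNA by TaqMan qRT-PCR; gain/loss fit vs DMSO.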

Read-out in test [18]: NAD(P)H dehydrogenase [quinone] 1 (NQO1), NQO1 (gene 1728)
Kind of test: LTEA_HepaRG_NQO1: Life Technologies and Expression Analysis (LTEA) Assay for NAD(P)H dehydrogenase [quinone] 1 (NQO1) using HepaRG (AID 2283526). In short, it runs like this: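 Transcript induction or suppression is quantified by qRT-PCR in human HepaRG liver cells dosed for 48 hours. Eight half-log concentrations topping at 100 uM are used, with 0.5% DMSO as vehicle and baseline.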

Read-out in test [19]: Signal transducer and activator of transcription 3 (Homo sapiens) (UniProt P40763)
The test can be described thus: LTEA_HepaRG_STAT3: Life Technologies and Expression Analysis (LTEA) Assay for Signal transducer and activator of transcription (STAT3) using HepaRG (AID 2283529). The method, boiled down: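 HepaRG, 48 h exposure, 8-pt half-log series (top 100 uM), 0.5% DMSO vehicle, duplicates. Readout: STAT3 transcript by Fluidigm qRT-PCR, housekeeping-normalized; bidirectional fit vs DMSO baseline.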

Sequence of Cellular tumor antigen p53 (Homo sapiens) (P04637 whole entry, looked up): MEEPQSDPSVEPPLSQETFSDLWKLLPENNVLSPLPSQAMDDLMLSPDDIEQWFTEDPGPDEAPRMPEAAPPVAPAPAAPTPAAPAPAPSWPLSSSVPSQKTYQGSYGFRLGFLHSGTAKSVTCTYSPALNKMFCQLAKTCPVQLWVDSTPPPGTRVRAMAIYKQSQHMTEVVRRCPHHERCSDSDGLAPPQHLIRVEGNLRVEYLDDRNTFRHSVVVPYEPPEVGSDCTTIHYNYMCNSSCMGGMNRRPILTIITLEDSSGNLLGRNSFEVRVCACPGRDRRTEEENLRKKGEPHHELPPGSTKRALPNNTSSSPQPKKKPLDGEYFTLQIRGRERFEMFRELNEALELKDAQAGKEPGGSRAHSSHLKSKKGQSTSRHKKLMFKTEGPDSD
Sequence of Nuclear factor NF-kappa-B p105 subunit (Homo sapiens) (P19838 whole entry, looked up): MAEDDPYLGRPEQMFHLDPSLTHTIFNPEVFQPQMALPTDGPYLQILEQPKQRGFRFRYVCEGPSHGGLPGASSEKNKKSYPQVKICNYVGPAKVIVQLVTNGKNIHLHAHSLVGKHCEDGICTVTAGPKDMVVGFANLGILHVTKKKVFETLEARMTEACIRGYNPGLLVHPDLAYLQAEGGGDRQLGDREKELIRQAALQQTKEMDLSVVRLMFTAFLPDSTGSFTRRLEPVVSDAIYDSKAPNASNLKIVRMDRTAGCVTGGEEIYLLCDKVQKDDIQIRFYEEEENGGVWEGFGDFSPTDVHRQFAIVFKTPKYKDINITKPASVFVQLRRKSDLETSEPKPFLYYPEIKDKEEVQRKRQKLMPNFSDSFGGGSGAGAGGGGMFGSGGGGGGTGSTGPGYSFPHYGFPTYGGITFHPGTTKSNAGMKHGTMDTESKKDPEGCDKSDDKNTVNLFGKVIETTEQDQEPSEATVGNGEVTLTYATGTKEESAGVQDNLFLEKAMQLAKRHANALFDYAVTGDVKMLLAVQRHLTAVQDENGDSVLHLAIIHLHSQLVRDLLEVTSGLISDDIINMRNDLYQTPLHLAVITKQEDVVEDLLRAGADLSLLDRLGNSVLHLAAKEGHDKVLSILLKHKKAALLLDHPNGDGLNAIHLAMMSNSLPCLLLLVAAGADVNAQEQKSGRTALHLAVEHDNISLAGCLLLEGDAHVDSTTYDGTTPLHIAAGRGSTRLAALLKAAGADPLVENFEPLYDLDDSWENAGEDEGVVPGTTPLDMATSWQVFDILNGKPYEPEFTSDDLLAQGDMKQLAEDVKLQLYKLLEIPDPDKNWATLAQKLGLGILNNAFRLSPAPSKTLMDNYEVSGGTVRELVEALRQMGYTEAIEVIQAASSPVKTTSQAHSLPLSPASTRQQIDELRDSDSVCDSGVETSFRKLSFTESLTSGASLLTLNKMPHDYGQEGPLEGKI
Sequence of Nuclear factor erythroid 2-related factor 2 (Homo sapiens) (Q16236 whole entry, looked up): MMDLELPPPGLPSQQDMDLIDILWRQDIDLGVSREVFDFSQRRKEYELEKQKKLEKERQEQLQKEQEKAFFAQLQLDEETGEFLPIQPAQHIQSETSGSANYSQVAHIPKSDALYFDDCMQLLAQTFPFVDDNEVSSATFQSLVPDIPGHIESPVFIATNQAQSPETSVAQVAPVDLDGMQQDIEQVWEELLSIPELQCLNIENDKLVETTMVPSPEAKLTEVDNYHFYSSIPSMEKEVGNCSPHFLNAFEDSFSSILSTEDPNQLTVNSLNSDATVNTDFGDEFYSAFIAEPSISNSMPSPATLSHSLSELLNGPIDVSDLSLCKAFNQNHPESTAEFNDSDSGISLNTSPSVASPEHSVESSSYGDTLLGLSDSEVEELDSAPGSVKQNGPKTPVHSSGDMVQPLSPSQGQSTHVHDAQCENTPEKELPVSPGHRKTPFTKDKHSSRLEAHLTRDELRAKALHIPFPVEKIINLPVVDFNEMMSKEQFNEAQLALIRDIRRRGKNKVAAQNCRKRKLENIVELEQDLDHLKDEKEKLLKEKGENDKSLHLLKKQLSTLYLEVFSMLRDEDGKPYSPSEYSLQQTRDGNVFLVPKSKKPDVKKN
Sequence of Signal transducer and activator of transcription 3 (Homo sapiens) (P40763 whole entry, looked up): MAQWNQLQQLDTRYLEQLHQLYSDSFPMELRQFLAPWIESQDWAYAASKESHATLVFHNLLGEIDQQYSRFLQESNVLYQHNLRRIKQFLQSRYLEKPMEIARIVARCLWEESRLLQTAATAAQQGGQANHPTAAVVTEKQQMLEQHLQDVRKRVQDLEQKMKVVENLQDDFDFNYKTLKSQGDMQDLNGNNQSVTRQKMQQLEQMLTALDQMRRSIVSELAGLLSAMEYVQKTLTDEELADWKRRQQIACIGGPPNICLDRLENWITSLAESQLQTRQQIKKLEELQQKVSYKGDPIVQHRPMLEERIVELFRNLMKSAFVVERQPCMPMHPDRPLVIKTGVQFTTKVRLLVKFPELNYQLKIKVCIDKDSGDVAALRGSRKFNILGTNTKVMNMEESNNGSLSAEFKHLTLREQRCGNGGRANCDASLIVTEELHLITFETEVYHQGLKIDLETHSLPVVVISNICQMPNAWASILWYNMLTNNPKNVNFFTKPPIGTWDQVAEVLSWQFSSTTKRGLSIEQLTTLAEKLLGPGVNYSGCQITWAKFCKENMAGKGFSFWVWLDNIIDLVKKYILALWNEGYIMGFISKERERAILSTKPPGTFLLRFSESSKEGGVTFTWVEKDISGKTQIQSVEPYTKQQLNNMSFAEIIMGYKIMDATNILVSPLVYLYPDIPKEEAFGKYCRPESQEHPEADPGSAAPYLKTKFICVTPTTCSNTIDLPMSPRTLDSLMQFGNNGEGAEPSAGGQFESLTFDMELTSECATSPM

For `Cc1cn([C@H]2C[C@H](N=[N+]=[N-])[C@@H](CO)O2)c(=O)[nH]c1=O`, the compound was classed as inactive in [1], in test [2], in [3], in test [4], in test [5] and in test [6]. For the same compound, the call in test [7], in test [8], in test [9], in [10], in test [11] and in test [12] was inactive. The outcome with TIMP1, TIMP1 (gene 7076) is “inactive”; in [13], “inactive”; in [14], “inactive”; in test [15] it was “inactive”; in test [16], “inactive”; in test [17], “inactive”.
With `CC[C@@H]1C[C@H](N(Cc2cc(C(F)(F)F)cc(C(F)(F)F)c2)C(C)=O)c2cc(C(F)(F)F)ccc2N1C(=O)OC(C)C`, the AC50 in [1] was 11.6 µM (active); in test [16] it was 0.546 µM (active). In addition, the compound was classed as inactive in test [2], in test [3], in test [4], in test [5], in [18] and in test [7]. The outcome in test [8] was “inactive”; in test [9] it was “inactive”; in test [10] it was “inactive”; in [11], “inactive”; in test [12], “inactive”; with TIMP1, TIMP1 (gene 7076) it was “inactive”. For the same compound, the result in [13], in test [14], in test [15] and in test [17] was inactive.
Take `CN1C(=O)N(c2ccccc2Br)Cc2cnc(Nc3ccc4c(c3)OCC(CO)O4)nc21` (stereo unspecified): the compound was called inactive in test [1], in [3], in test [4], in test [18], in test [7] and in [11]. In addition, the outcome in [14] and in [15] was inactive. Further, the AC50 was 19.5 µM (active) in test [2]; 35.2 µM (active) in [5]; 50 µM (active) in test [6]; 12.2 µM (active) in test [8]; 50 µM (active) in test [19]; 80.9 µM (active) in [9]. The AC50 in [10] was 81.1 µM (active); in test [12] it was 24.2 µM (active); with TIMP1, TIMP1 (gene 7076), 11.9 µM (active); in [13], 83.7 µM (active); in [16], 85.6 µM (active); in test [17] it was 81.5 µM (active).

Broadly, the AC50 is the concentration at which the activity in the assay is half-maximal.
